# Source: PubChem
# In the library only some 3.9% were active in any assay of this set; here they are far more common.
# Bead autofluor: flagged as autofluorescent in microsphere protease counterscreen; compound autofluorescence counterscreen, microsphere flow cytometry; active compounds read high; fluorescence intensity (test concentration not listed); 3.1% of 360,000 active; AID 624483; in the data active = fluorescence intensity above about 16000; inconclusive = no clear call, values can overlap the other calls
# BoNT F protease: BoNT/F light chain protease inhibitors, primary screen, biochemical, flow cytometry, MLPCN library; Botulinum neurotoxin type F light chain protease (Clostridium botulinum); Multiplex microsphere protease cleavage assay; inhibition, % at 10 µM; 0.22% of 360,000 active; in the data active = inhibition above about 35%, passing the limit was not always enough; inconclusive = no clear call, values can overlap the other calls; also: plate controls were buffer without enzyme for full effect and enzyme alone for no effect
# BH1578 lux ind: inducers of Vibrio cholerae quorum light production without autoinducers, primary screen, BH1578 luxS cqsA deficient, single point; V. cholerae BH1578 lux reporter, luminescence, 6 h; AID 588436, 2011; 0.16% of 350,000 active; activation, % at 18.7 µM; in the data active = activation mostly above about 9.7%, no sharp cut-off; inconclusive = no clear call, values can overlap the other calls; inactive = mostly below about 3.7%
# MazEF act: activators of E. coli MazEF toxin-antitoxin RNase, primary screen, biochemical, fluorescence, uHTS. Endoribonuclease toxin MazF (Escherichia coli (strain K12)), P0AE70. 0.32% of 350,000 active. activation, % at 20 µM. AID 504720, 2011. FAM/BHQ RNA-DNA oligo cleavage fluorescence, 5 h; in the data active = activation above about 50%
# Target sequence (P0AE70 whole entry, looked up): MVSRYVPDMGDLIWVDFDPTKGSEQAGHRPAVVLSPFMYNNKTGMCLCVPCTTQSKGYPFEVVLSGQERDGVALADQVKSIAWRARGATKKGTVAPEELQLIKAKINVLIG
# Anthrax LF prot: Bacillus anthracis LF protease inhibitors, primary screen, biochemical, multiplex microsphere, MLPCN library. inhibition, % at 10 µM. 0.12% of 360,000 active. Lethal factor (Bacillus anthracis), P15917. multiplex microsphere protease cleavage assay. AID 588501, 2011; also: plate controls were buffer without enzyme for full effect and enzyme alone for no effect
# BoNT A protease: BoNT/A light chain protease inhibitors, primary screen, biochemical, flow cytometry, MLPCN library | AID 588499, 2011 | Botulinum neurotoxin type A light chain protease (Clostridium botulinum A str. ATCC 3502) | multiplex microsphere protease substrate cleavage | inhibition, % at 10 µM | 0.17% of 360,000 active; also: plate controls were buffer without enzyme for full effect and enzyme alone for no effect
# Starred values were filed as active, the others as inactive; i = inactive; ? = inconclusive; . = not tested or not shown. Rule as the data show it, unless noted: active = inhibition above about 30%; inconclusive = no clear call, values can overlap the other calls; inactive = below that.
SMILES,Bead autofluor,BoNT F protease,BH1578 lux ind,MazEF act,Anthrax LF prot,BoNT A protease
CC(SC1=NCCN1S(C)(=O)=O)c1ccccc1 (centres undefined),5746,2.6,i,11.1,-1.3,0.4
Cc1ccccc1N(CC(=O)NC1CCCC1)C(=O)CS(=O)CC(=O)Nc1ccc2c(c1)OCO2 (centres undefined),20092*,1.8,-0.2,-1.1,1.3,1.9
O=S(=O)(c1ccccc1)c1nc(-c2ccco2)oc1NCCN1CCOCC1,23098*,-1.7,-0.2,-2.0,-2.1,-2.3
Cc1ccc(OCc2nc3ccccc3[nH]2)cc1,2005,-3.3,i,2.8,-1.9,-0.4
CSCCC(=O)Nc1ccc(C(C)=O)cc1,8819,6.0,i,1.6,-0.2,1.1
O=c1oc(-c2cccs2)nc2c1cnn2-c1ccccc1,16820*,-4.6,-0.7,13.0,1.3,?
CCn1c(SCC(=O)N2CCCC(C)C2)nnc1-c1ccco1 (centres undefined),5653,9.5,i,12.1,2.1,2.0
CC1Oc2ccccc2N(CC(=O)N2CCc3ccccc32)C1=O (centres undefined),23145*,0.1,i,-13.4,-3.9,0.9
O=C(O)CC(Cc1ccc(Br)cc1)C(=O)Nc1ccccc1 (centres undefined),4085,-4.8,-0.4,-2.8,-12.6,-1.4
O=C(NC1CC1)c1ccc(Cl)c(S(=O)(=O)N2CCOCC2)c1,3480,2.4,i,12.8,5.3,0.6
CN1/C(=C\C(=S)Nc2ccccc2)C(C)(C)c2ccccc21,3012,11.4,0.4,-8.6,19.3,29.3
O=C(NCCCO)c1nnc(Cc2c(F)cccc2Cl)o1,16086,0.6,-0.2,-1.4,-6.5,0.6
COc1cccc(Nc2nc3ccccc3nc2NS(=O)(=O)c2cccs2)c1,22498*,-2.1,0.1,-8.5,-5.8,?
CCC(C)(C)C(=O)O[C@H]1C[C@@H](C)C=C2C=C[C@H](C)[C@H](CC[C@@H]3C[C@@H](O)CC(=O)O3)[C@H]21,4347,-0.5,-0.3,-2.9,-10.1,-0.1
O=C(O)CCN1C(=O)/C(=C2\C(=O)N(Cc3ccc(F)cc3)c3ccccc32)SC1=S,3808,-11.6,-5.6,-2.3,5.5,-3.2
COCCOC(=O)c1c(C)n(C)c2ccc(OC(=O)c3cccs3)cc12,16814*,-4.9,i,5.1,-2.4,-2.0
CCOc1ccccc1N(C)S(=O)(=O)c1ccc2c(c1)N(C(C)=O)CCO2,6229,-7.0,-0.9,2.1,-2.5,-0.3
CC(NS(=O)(=O)c1ccccc1)C(=O)Nc1nccs1 (centres undefined),8615,-0.2,.,3.9,-2.8,0.5
Cc1ccccc1N(CC(=O)N1CCCCCC1)S(C)(=O)=O,4460,-10.7,i,8.0,12.0,-3.9
O=C(Nn1c(O)c(C=C2N=c3ccccc3=N2)sc1=S)c1ccc(Cl)cc1,13151,57.5*,i,2.1,69.9*,?
N#Cc1c(N)nc2c(c1-c1ccncc1)CCCCC2,16184*,-1.2,3.4,-15.4,-5.7,-0.3
COc1ccc(Nc2cc(C)nc3ncnn23)c(OC)c1,5374,-3.5,-0.4,5.9,-6.9,0.1
CC1CN(C(=O)c2cc3c(=O)n4ccccc4nc3s2)CC(C)O1 (centres undefined),16544*,0.5,i,-1.3,-0.7,-0.5
CCn1c(O)c(/C=N/N=C/c2ccccc2)c2ccc(C3=NNC(=O)CC3)cc21,22930*,0.0,i,747.1*,-1.5,1.5
Cc1c(C(=O)NC2CC2)oc2ccc(S(=O)(=O)N3CCCCCC3)cc12,9015,-9.5,-3.3,11.5,-4.6,-1.1
SMILES,Bead autofluor,BoNT F protease,BH1578 lux ind,MazEF act,Anthrax LF prot,BoNT A protease
Cc1c(NC(=O)c2cccc(NC(=O)COc3cccc(Br)c3)c2)c(=O)n(-c2ccccc2)n1C,3851,-0.1,-0.7,0.0,-0.2,0.1
O=C1N=c2ccccc2=C1c1sc(=S)n(NC(=O)c2cccc(O)c2)c1O,4228,0.7,i,-8.1,-3.0,2.5
CN(C(=O)COC(=O)c1ccc(Cl)nc1)C1CCS(=O)(=O)C1 (centres undefined),4165,-7.8,-0.2,-25.9,-3.0,0.0
CN(C)c1ccc(CNn2cnnc2SCC(=O)NC(C)(C)C)cc1,4255,0.5,-2.0,1.3,-2.5,-0.1
COC1=C(N)C(=O)c2nc(-c3nc(C(=O)O)c(C)c(-c4ccc(OC)c(OC)c4O)c3N)ccc2C1=O,.,.,179.2*,-22.6,.,.
Cc1cc(C)n(CC(O)COCc2ccccc2)n1 (centres undefined),20483*,-2.9,1.2,0.3,-0.6,?
CCOc1cc(-c2cc(-c3ccc(C)cc3)nc(N)c2C#N)ccc1O,5949,-1.9,-0.2,-16.9,-3.9,0.1
COC(=O)C1=CN(Cc2ccccc2)C=C(C(=O)OC)C1c1ccc(O)c(OC)c1,3422,-16.3,-0.6,3.6,-7.2,-3.8
Cc1ccccc1Cn1cc(NC(=O)c2noc3c2CC(C(C)(C)C)CC3)cn1 (centres undefined),16905*,-0.9,i,3.0,-3.0,?
O=C(O)CCc1nn2c3ccccc3n(CCN3CCCCC3)c2nc1=O,17537*,-6.1,-0.1,9.3,-0.4,-3.5
CC(=O)Nc1ccc(C(=O)CSc2cc(C)c3cccc(C)c3n2)cc1,10871,-6.8,-0.2,77.7*,-0.7,0.2
CC(C)CN1C(=O)c2ccc(NC(=O)c3cccs3)cc2C1=O,24092*,-1.1,-2.4,7.2,-0.3,?
CCn1c2ccccc2c2cc(NC(=O)c3cccc(OC)c3)ccc21,22832*,-0.3,i,4.5,2.8,3.6
Cc1ccc(C(=Cc2ccc([N+](=O)[O-])cc2)C(=O)O)cc1,3423,-2.8,-2.9,-4.4,0.8,-0.3
O=C(CCN1CCOCC1)Nc1c(-c2ccccc2)c2cc(Br)ccc2[nH]c1=O,8071,9.2,-6.2,-2.6,-0.7,0.8
N=c1c2c(-c3ccccc3)c(-c3ccccc3)n(Cc3ccccc3)c2ncn1CCO,22944*,-1.1,0.1,31.4,-0.6,?
c1ccc(CCn2c(C3CC3)nc3ccccc32)cc1,16345*,-5.3,i,6.5,-0.3,-0.2
Cc1cc(C=C2C(=O)c3ccccc3C2=O)c(C)n1-c1ccc(Cl)cc1,20919*,1.4,-0.9,-266.7,5.4,2.4
Cc1cc(C)n(-c2cc(N3CCOCC3)ncn2)n1,6135,-4.3,2.1,3.5,-2.2,-0.8
CC[n+]1c(/C=C/N(C)c2ccccc2)sc2ccc(Cl)cc21,6962,43.2*,-0.4,19.4,59.0*,59.0*
O=C(COc1ccc(Cl)cc1Cl)N/N=C/C1CC=CCC1 (centres undefined),5943,-9.5,0.5,0.3,-0.2,-0.7
CCOc1ccc(C(=O)OCC(=O)Nc2nc(OC)cc(OC)n2)cc1OCC,23423*,-2.0,-3.0,5.1,-2.5,?
